Experimental data published in PubChem BioAssay (Tox21).
Several values for one entry are separate records, joined by “and”; a condition that tells them apart may be missing. Equal values may be shown once. Records with an inconclusive call do not appear. Activity calls are given as the source filed them. The call rests on the fitted dose curve; in most records, active means well fitted curve in the direction sought with a large enough effect in the repeat runs; inconclusive means weak or mixed curves; inactive means no such curve, though single readings can be large; an effect the other way counts as inactive or inconclusive.

How the values were obtained:
[1] = A CellTox Green Cytotoxicity Assay to monitor cytotoxicity in HepG2 cells - 0 hour (AID 1224882); further: nearly all actives have a fitted effect of over 35% in size
Procedure, shortened: (§1)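 Cytotoxicity was tracked as dead-cell DNA fluorescence in HepG2 cells treated with test compounds at 37 C; each time-point value comes from one kinetic series spanning 0, 8, 16, 24, 32 and 40 h.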

[2] = A CellTox Green Cytotoxicity Assay to monitor cytotoxicity in HepG2 cells - 32 hour (AID 1224883); further: nearly all actives have a fitted effect of over 50% in size; further: potency means the concentration at half of the fitted maximal effect
Procedure, shortened: as §1

[3] = A CellTox Green Cytotoxicity Assay to monitor cytotoxicity in HEK293 cells - 8 hour (AID 1224884); further: nearly all actives have a fitted effect of over 35% in size; further: potency means the concentration at half of the fitted maximal effect
Procedure, shortened: (§2)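 Real-time, in one plate: 600 HEK293 cells/well with dead-cell DNA dye, pinned compound after 5 h, 37 C incubation over 40 h; viable cells give no appreciable fluorescence.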

[4] = qHTS RealTime-Glo MT Cell Viability Assay in HepG2 cells - 16 hour (AID 1224885); further: nearly all actives have a fitted effect of over 50% in size; further: potency means the concentration at half of the fitted maximal effect
Procedure, shortened: (§3)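 Real-time, nonlytic viability: 600 HepG2 cells/well mixed with NanoLuc enzyme plus prosubstrate; 5 h settle, compound (DMSO) added by pintool; luminescence monitored over 40 h at 37 C.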

[5] = qHTS RealTime-Glo MT Cell Viability Assay in HEK293 cells - 24 hour (AID 1224886); further: nearly all actives have a fitted effect of over 50% in size; further: potency means the concentration at half of the fitted maximal effect
Procedure, shortened: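 Cells + reagent dispensed (600 cells/well, HEK293) → 5 h at 37 C/5% CO2 → 23 nL compound in DMSO pinned → 40 h at 37 C → luminescence read at 0, 8, 16, 24, 32, 40 h.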

[6] = qHTS RealTime-Glo MT Cell Viability Assay in HEK293 cells - 8 hour (AID 1224887); further: nearly all actives have a fitted effect of over 50% in size; further: potency means the concentration at half of the fitted maximal effect
Procedure, shortened: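 Kinetic, non-lysing viability readout. Seed HEK293 (600/well) with reagent, incubate 5 h at 37 C/5% CO2, pin 23 nL compound in DMSO, incubate at 37 C, read luminescence at 0, 8, 16, 24, 32, 40 h.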

[7] = qHTS RealTime-Glo MT Cell Viability Assay in HepG2 cells - 0 hour (AID 1224889); further: nearly all actives have a fitted effect of over 50% in size
Procedure, shortened: as §3

[8] = A CellTox Green Cytotoxicity Assay to monitor cytotoxicity in HepG2 cells - 8 hour (AID 1224890); further: nearly all actives have a fitted effect of over 45% in size; further: potency means the concentration at half of the fitted maximal effect
Procedure, shortened: as §1

[9] = qHTS assay to identify small molecule antagonists of the estrogen receptor alpha (ER-alpha) signaling pathway using the BG1 cell line in the presence of 0.1 nM 17-beta-estradiol - cell viability counter screen (AID 1259241); further: nearly all actives have a fitted effect of over 40% in size; further: potency means the concentration at half of the fitted maximal effect
Procedure, shortened: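 Cytotoxicity counter-screen: live-cell protease activity measured by fluorescence (30 min reagent step) in the same wells. Cells were VM7Luc4E2 with endogenous ER-alpha and ERE-driven luciferase, treated 22 hr at 37C alongside 0.1 nM 17beta-estradiol final.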

[10] = A CellTox Green Cytotoxicity Assay to monitor cytotoxicity in HEK293 cells - 16 hour (AID 1224888); further: nearly all actives have a fitted effect of over 35% in size; further: potency means the concentration at half of the fitted maximal effect
Procedure, shortened: as §2

Measured: Potency

ClC1=C(Cl)[C@]2(Cl)[C@H]3[C@H]([C@H]4C=C[C@H]3C4)[C@@]1(Cl)C2(Cl)Cl
inactive: [1] | [2] | [3] | [4] | [5] | [6] | [7] | [8] | [9]

c1ccc2cc3c(cc2c1)-c1cccc2cccc-3c12
inactive: [1] | [2] | [3] | [4] | [5] | [6] | [7] | [8]

Nc1ccc(Cc2ccc(N)c(Cl)c2)cc1Cl
active: [5] 26.6 µM | [6] 29.9 µM
inactive: [1] | [2] | [3] | [4] | [10] | [8]

NNC(=O)c1ccccc1
inactive: [1] | [2] | [3] | [4] | [5] | [7]

CC(O)C#N (configuration not stated)
inactive: [1] | [2] | [3] | [4] | [5] | [6] | [7] | [8] | [9]

COc1ccc(N)cc1N
active: [5] 40.1 µM | [6] 25.3 µM
inactive: [1] | [2] | [3] | [4] | [7] | [8]

O=C(CCl)C(Cl)Cl
inactive: [1] | [3] | [4] | [10] | [7] | [8] | [9]
active: [2] 55.5 µM | [5] 17.5 µM

N#CSCSC#N
active: [2] 39.8 µM and 17.2 µM | [4] 56.2 µM and 19.3 µM | [5] 12.6 µM and 19.3 µM | [6] 22.4 µM and 21.7 µM | [8] 34.3 µM | [9] 70.1 µM
inactive: [1] | [3] | [7]

CC(C)(O)c1cnn2c(-c3ccc(F)c(-c4c(F)cccc4C#N)c3)cnc2n1
active: [5] 5.49 µM | [6] 6.16 µM
inactive: [1] | [2] | [3] | [4] | [10] | [8] | [9]

CN(C)S(=O)(=O)N(SC(F)(Cl)Cl)c1ccccc1
active: [2] 5.49 µM | [4] 15.5 µM | [5] 4.36 µM | [6] 9.77 µM | [10] 19.5 µM
inactive: [1] | [3] | [8]

CCOC(=O)CC(=O)CCl
inactive: [1] | [2] | [3] | [4] | [10] | [7] | [8] | [9]
active: [5] 43.6 µM

Fc1ccc(Oc2ccnc3cc(Cl)cc(Cl)c23)cc1
inactive: [1] | [2] | [3] | [4] | [10] | [7] | [9]
active: [5] 11 µM

FC(Cl)(Cl)Cl
inactive: [1] | [2] | [3] | [4] | [5] | [10] | [7] | [9]

Oc1ccc(C(=C(Cl)Cl)c2ccc(O)cc2)cc1
inactive: [1] | [2] | [3] | [4] | [7] | [8]
active: [5] 38.8 µM

ClCCN1CCOCC1
inactive: [1] | [2] | [3] | [4] | [5] | [10] | [7] | [8] | [9]

CCc1cc(C)cc(CC)c1-c1c(OC(=O)C(C)(C)C)n2n(c1=O)CCOCC2
inactive: [1] | [2] | [3] | [4] | [5] | [6] | [7] | [8]

ClC1=C(Cl)[C@]2(Cl)[C@@H]3[C@@H](Cl)[C@@H](Cl)C[C@@H]3[C@@]1(Cl)C2(Cl)Cl
inactive: [1] | [2] | [3] | [4] | [5] | [6] | [10] | [7] | [9]

CCOCCOC(C)=O
inactive: [1] | [2] | [3] | [4] | [5] | [10] | [7] | [9]

Oc1ccccc1Br
inactive: [1] | [2] | [3] | [4] | [5] | [6] | [10] | [7] | [9]

O=C/C(Cl)=C(/Cl)C(=O)O
active: [2] 54.9 µM
inactive: [1] | [3] | [4] | [6] | [10] | [7] | [8] | [9]

CCCCCCCCCC[N+](C)(C)CCCCCCCCCC
inactive: [1]
active: [2] 9.77 µM | [3] 17.4 µM | [4] 11 µM | [5] 1.74 µM | [6] 21.9 µM | [10] 17.4 µM | [8] 19.5 µM

C[C@]12CC[C@H](O)C[C@H]1CC[C@@H]1[C@@H]2C[C@@H](O)[C@]2(C)[C@@H](C3=CC(=O)OC3)CC[C@]12O
active: [5] 0.616 µM
inactive: [1] | [2] | [3] | [4] | [6] | [7] | [8] | [9]

CCN(CC)C(=S)[S-].CCN(CC)C(=S)[S-].[Zn+2]
inactive: [1] | [3] | [10] | [7] | [8]
active: [2] 9.69 µM | [4] 13.7 µM | [5] 4.86 µM | [9] 1.92 µM

CC(C)(C)OO
inactive: [1] | [2] | [3] | [4] | [5] | [10] | [7] | [8] | [9]
